This is a sample that favours compounds with a hit; in the whole collection about 1.7% have one here.
15-hLO inh: blocks human 15-lipoxygenase activity; 74,000 tested, 1.4% active; P16050; Potency, µM (series often up to 57.1 µM), inactives show top-dose activity change, negative = inhibition, most hits filed as inhibitors; AID 887; purified 15hLO-1, xylenol orange hydroperoxide absorbance; also: % is scaled to controls: 0 for no effect and ±100 for the full control effect; nearly all actives have a fitted effect of over 55% in size
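Inhibition is scored from a chromogenic endpoint. After 15 min enzyme-compound contact, arachidonic acid (50 uM final) reacts 6 min with 40 nM 15hLO-1 at room temperature, then Fe-XO reagent is added for 30 min and absorbance ratio recorded.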
Casp7 inh: caspase-7 (human) inhibition, allosteric or competitive; P55210; recombinant caspase-7, Ac-DEVD-AFC fluorescence rate; Potency, µM (top dose mostly 57.5 µM), for inactives: at the highest dose activity change, negative = inhibition, most hits filed as inhibitors; 75,000 tested, 0.02% active; active = well fitted inhibition curve with a large enough effect in the main read-out, with a control signal flat, not every such curve was filed as active; inconclusive = small, poorly fitted or top-dose-only effect, or a change in a side signal; also: % of control where 0% means no effect
Caspase-1 inhib: blocks human caspase-1 allosterically or competitively. P29466. Caspase-1 enzyme, Ac-WEHD-AFC fluorogenic rate. Potency, µM (doses to about 57.5 µM), without a hit: at the highest dose activity change, negative = inhibition, actives largely listed as inhibitors. 75,000 tested, 0.03% active. AID 900;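 also: plate controls were vehicle for no effect and no substrate for full effect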
ERK AVP inh: inhibitors of vasopressin-stimulated ERK signaling pathway; HEK293-V1b, vasopressin-stimulated pERK AlphaScreen; 72,000 tested, 0.99% active; AID 995; Potency, µM (top dose mostly 57.5 µM), inactives show top-dose activity, negative = inhibition, actives largely listed as inhibitors; also: % is scaled to controls: 0 for no effect and ±100 for the full control effect; nearly all actives have a fitted effect of over 55% in size
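qHTS, compounds titrated on V1b-expressing HEK293 cells. Preincubation 30 min at 37C, vasopressin 25 nM for 5 min, lysis 10 min, bead incubation 5 hr at room temperature.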
ALOX15B inhib: inhibitors of human 15-lipoxygenase 2 (ALOX15B). purified 15hLO-2, xylenol orange hydroperoxide absorbance. O15296. AID 881. 110,000 tested, 0.56% active. Potency, µM (highest dose often 57.1 µM), for the others: at the top dose activity change, negative = inhibition, actives largely listed as inhibitors; also: % is scaled to controls: 0 for no effect and ±100 for the full control effect; nearly all actives have a fitted effect of over 60% in size
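Read-out: hydroperoxide product oxidises ferrous iron, measured as xylenol orange complex via the 573-to-405 nm absorbance ratio after 30 min. Reaction: 50 nM enzyme, 15 min compound preincubation, 45 uM arachidonic acid, 90 min RT, Hepes pH 7.5 with Triton X-100.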
Active calls of the source: *; ? = inconclusive; · = no result given; ! = a repeat was not active; [ ] = remark or other dose. Unless noted, calls follow the shape of the dose curve; as a rule, active = well fitted curve in the direction sought with a large enough effect; inconclusive = small, poorly fitted or top-dose-only effect, or another doubt; inactive = no such curve, though single readings can be large; an effect the other way counts as inactive or inconclusive. Potency is read from the fitted curve at half-maximal effect.

SMILES | 15-hLO inh | Casp7 inh | Caspase-1 inhib | ERK AVP inh | ALOX15B inhib
COc1ccccc1-c1nccc(NCc2cccs2)n1 | 10µM* | 2% | 0% | ? | 0%
COc1ccc2nc3sc(C(=O)NCc4cccs4)c(N)c3cc2c1 | 20µM* | ? | · | ? | -20%
O=C(Nc1cccnc1)c1ccc(Cl)c(S(=O)(=O)N2CCCCCC2)c1 | -8% | 3% | 1% | 20µM* | 11%
CCO[Si](CCCN)(OCC)OCC | 0% | -1% | 1% | 22% | 3%
Cc1ccc(-c2cc(-c3ccc(C)o3)nc(N)c2C#N)cc1 | 0% | 2% | 1% | -1% | ?
CC(C)C(c1nnnn1Cc1ccco1)N1CCN(C2CCCC2)CC1 (stereo unspecified) | ? | · | 1% | 13% | -4%
Cc1cccc2sc(NC(=O)Cn3cccc3)nc12 | ? | -2% | -1% | 25µM* | ·
C=C(C)[C@]12C[C@@H](C)[C@@]34OC(Cc5ccccc5)(O[C@@H]1[C@@H]3C=C(COC(=O)Cc1cc(OC)c(O)cc1I)C[C@]1(O)C(=O)C(C)=C[C@@H]41)O2 | · | · | · | · | 4%[0.0915 µM]
COc1ccccc1-c1cncnc1NCCNC(C)=O | 10µM* | -5% | -2% | -17% | -26%
COC(=O)C1C(=O)c2c([nH]c(C(=O)OC3CCCC3C)c2C)CC1C (stereo unspecified) | -13% | -2% | -4% | 32µM* | -4%
CNc1ccc(O)cc1 | ? | -19% | ? | -11% | -15%
COC(=O)C/C=C\[C@H](C)[C@@H](OCc1ccccc1Br)C(C)C | 2%[11.4 µM] | 1%[11.5 µM] | 2%[11.5 µM] | 14%[11.5 µM] | ·
CCCNC(=O)OC[C@@H]1O[C@H](CCO/N=C\c2ccc(C(=O)N3[C@H](c4ccc(C)cc4)[C@@H](C)CC[C@H]3C(=O)OC)cc2)C=C[C@@H]1Oc1ccc(OC)cc1 | 2%[11.4 µM] | 5%[11.5 µM] | 0%[11.5 µM] | 10%[11.5 µM] | ·
CN(CCc1ccccn1)c1ccc2c(c1)C(=O)c1ccccc1-2 | 2%[11.4 µM] | -3%[11.5 µM] | 1%[11.5 µM] | -13%[11.5 µM] | 2%[11.4 µM]
Fc1ccc(Nc2ccnc(-c3ccoc3)n2)cc1 | ? | -8% | -5% | 32µM* | 2%
COc1ccc(N2CSC3=C(C#N)C(c4cc(OC)ccc4OC)CC(=O)N3C2)c(OC)c1 (stereo unspecified) | ? | -21% | -13% | -27% | 10µM*
CN(Cc1ccco1)c1nc(-c2ccccc2C(F)(F)F)nc2ccccc12 | 16µM* | -3% | -3% | 2% | -7%
COc1ccc(C(C(=O)NC2CCCC2)N(C(=O)c2ccco2)c2ccc3c(c2)OCO3)cc1OC (stereo unspecified) | 10% | 1% | -1% | -10% | 1%
Cc1cc(C(=O)CSc2nnc(-c3ccco3)o2)c(C)n1-c1ccc2c(c1)OCCO2 | -25% | -2% | -3% | 6% | -2%
C/C(Cl)=C\Cn1c(N2CCCC2)nc2c1c(=O)[nH]c(=O)n2C | 4% | -3% | -1% | 25µM* | -3%
N#Cc1c(N)oc(-c2ccc3c(c2)OCO3)c1-c1ccc2c(c1)OCO2 | 25µM* | -10% | -8% | 4% | -28%
O=C1N=c2ccccc2=C1c1sc(=S)n(CC2CCCO2)c1O (stereo unspecified) | -5% | 0% | -1% | -2% | -1%
O=C(c1ccco1)[C@@H]1[C@@H]2C(=O)N(c3ccc(F)cc3)C(=O)[C@@H]2C2c3ccccc3C=CN21 (stereo partly specified) | -3% | 13µM* | · | -4% | -27%
N#Cc1cc2c([nH]c1=S)CCCCCC2 | ? | 4% | -1% | · | 25µM*
O=C1c2cccnc2-c2ncccc21 | 4% | 0% | 1% | 5% | -1%
SMILES | 15-hLO inh | Casp7 inh | Caspase-1 inhib | ERK AVP inh | ALOX15B inhib
N#C/C(=C\c1c[nH]c2ccccc12)C(=O)c1ccc(O)c(O)c1 | 0.25µM* | -1% | 2% | ? | -29%
Cn1c(O)c(N=N/C(=N/c2ccccn2)c2ccccn2)c2cc(Br)ccc21 | ? | -4% | -3% | · | ·
N#C/C(=C\c1ccc(O)c(O)c1)C(=O)OCCc1cccs1 | ? | -13% | -3% | -13% | 13µM*
Cc1nn(-c2ccccn2)c(C)c1Oc1ccccc1O | ? | 2% | -1% | 13% | -6%
CS(=O)(=O)N1CCC[C@@]2(CCN(C(c3ccccc3)c3ccccc3)C2)C1 | -13% | -3% | -2% | 6% | 33%
Cc1nc(NCCc2cnc[nH]2)c2oc3ccccc3c2n1 | -9% | 1% | -2% | -21% | 20%

Source: PubChem (National Center for Advancing Translational Sciences (NCATS))
